# Bioassay records from PubChem BioAssay.
# The list is not random: actives were taken first. Their share in the collection is about 17%.
# TGFb SMAD3 inh – TGF-b pathway inhibition | HepG2 CAGA-GFP TGF-b/SMAD3 reporter, GFP fluorescence, 18 h; TGF-beta stimulated, 500 pg/mL final | Potency, µM (top dose mostly 46.1 µM), for inactives: at the top dose activity, negative = inhibition, most hits filed as inhibitors | actives 1.2% (n = 410,000) | AID 588855; also: % is scaled to controls: 0 for no effect and ±100 for the full control effect; nearly all actives have a fitted effect of over 65% in size
#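 HEPG2 CAGA-GFP cells (1000/well, DMEM with 1% FBS) were pre-incubated 2 h at 37 degrees C, given compound by pin tool, then stimulated with TGF-beta at 500 pg/mL final for 18 h before per-cell GFP fluorescence imaging.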
# TDP1 cell noCPT – qHTS for Inhibitors of human tyrosyl-DNA phosphodiesterase 1 (TDP1): qHTS in cells in absence of CPT; DT40 Tdp1-/- hTDP1 cells, no CPT, ATP luminescence, 48 h; Potency, µM (doses to about 46.2 µM), without a hit: at the top dose activity change, negative = growth inhibition, actives largely listed as inhibitors; actives 15% (n = 420,000); also: % is scaled to controls: 0 for no effect and ±100 for the full control effect; nearly all actives have a fitted effect of over 55% in size
#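 DT40 Tdp1-/-;hTDP1 cells, no CPT (DMSO vehicle only), 400 cells/well; compounds pin-transferred; ≥48 hr, 37 °C; CellTiter-Glo 30 min RT dark, luminescence read.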
# HepG2 viability – kills HepG2 cells in TGF-b inhibitor counter-screen; HepG2 CAGA-GFP viability, ATP luminescence, 18 h; Potency, µM (doses to about 46.1 µM), inactives show at the highest dose activity change, negative = cytotoxicity, hits mostly cytotoxic; actives 0.76% (n = 410,000); AID 588856
#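 CellTiter-Glo luminescence gave cytotoxicity after 18 hours at 37 degrees C. The cells were HepG2 CAGA-GFP in 1% FBS DMEM, stimulated with 500 pg/mL TGF-beta after compound addition. %Activity was normalised to no-cell wells (complete cell-killing) and DMSO (no toxicity), and curves were fitted and classified.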
# TDP1 cell CPT – DT40-hTDP1 cell growth loss with CPT; chicken DT40 Tdp1-/-;hTDP1 cells + 20 nM CPT, ATP luminescence, 48 h; Potency, µM (titrated, usually from 46.2 µM), inactives show at the highest dose activity change, negative = growth inhibition, usual class: inhibitors; actives 12% (n = 420,000); AID 686979; also: % is scaled to controls: 0 for no effect and ±100 for the full control effect; nearly all actives have a fitted effect of over 55% in size
#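 Chicken DT40 Tdp1-/- cells complemented with human TDP1, 400 cells/well, exposed to compounds plus 20 nM camptothecin for at least 48 h at 37 C; viability read as ATP content by CellTiter-Glo luminescence.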
# HT1080-NT tox – kills 2HG-producing HT-1080-NT fibrosarcoma cells; HT-1080-NT fibrosarcoma viability, CellTiter-Glo ATP luminescence, 48 h; Potency, µM (highest dose often 46.1 µM), for inactives: at the highest dose activity, negative = less viability, most hits filed as cytotoxic; actives 1.6% (n = 360,000); AID 686970;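 also: NT is the 2HG producing partner of a matched IDH1 knockdown line; 0% = DMSO-treated cells and -100% = media-only wells without cells; nearly all actives have a fitted effect of over 55% in size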
#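 Luminescent CellTiter-Glo readout after 48 hours of compound exposure at 37 degrees C defined viability of HT-1080-NT cells. Activity was normalized to DMSO wells and cell-free media wells; concentration-response curves were fitted and assigned curve classes.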
# HT1080 IDH1KD tx – kills HT-1080 cells with IDH1 knockdown; HT-1080 IDH1 knockdown viability, ATP luminescence, 48 h; Potency, µM (titrated, usually from 46.1 µM), inactives show top-dose activity, negative = toxicity, usual class: cytotoxic; AID 686971; actives 2% (n = 360,000);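 also: 0% = DMSO wells and -100% = cell-free medium wells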
#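 HT-1080-IDH1KD cells (IDH1 knocked down), 750/well in RPMI with 5% FBS, treated with compound 48 h at 37 degrees C. Viability by CellTiter-Glo luminescence, normalised to DMSO and no-cell wells; concentration-response curves classed.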
# * = called active by the depositor; ? = inconclusive; · = no result given. Calls follow the shape of the dose curve; as a rule, active = well fitted curve in the direction sought with a large enough effect; inconclusive = small, poorly fitted or top-dose-only effect, or another doubt; inactive = no such curve, though single readings can be large; an effect the other way counts as inactive or inconclusive. Potency is read from the fitted curve at half-maximal effect.
SMILES,TGFb SMAD3 inh,TDP1 cell noCPT,HepG2 viability,TDP1 cell CPT,HT1080-NT tox,HT1080 IDH1KD tx
Cc1ccc(N(CC(=O)N2CCN(c3cc(Cl)ccc3C)CC2)S(=O)(=O)c2c(C)noc2C)cc1,?,9.2µM*,-44%,21µM*,·,·
CCc1ccc(CNC(=O)C2Cc3cc(S(=O)(=O)N4CCCCCC4)ccc3N2C(C)=O)cc1 (stereo unspecified),-26%,?,-5%,23µM*,·,·
N#CC1C(=O)NC(c2ccccc2)=CC1c1ccccc1 (stereo unspecified),-2%,-15%,7%,-3%,-12%,-2%
COCCn1c(SCC(=O)c2c[nH]c3ccccc23)nnc1-c1ccncc1,19%,-3%,33%,15%,-7%,0%
Cc1ccc(NN2C(=O)C=C(c3ccc(Cl)cc3)C2=O)cc1,?,4.1µM*,-54%,5.8µM*,?,?
COC(=O)C1=C(C)N(Cc2ccccc2)C(=NCCc2ccccn2)N[C@H]1c1cccc(F)c1,-22%,?,-22%,16µM*,-12%,0%
CON(C)C(=O)CC1(CN(Cc2ccccc2)C(=O)OC(C)(C)C)CCCCC1,?,18µM*,1%,18µM*,-14%,-24%
COC(=O)N1CCC2(CCCN(Cc3nccs3)C2)CC1,·,-12%,·,7%,·,·
O=C1NC(c2cccc(OCc3ccccc3)c2)Nc2ccccc21 (stereo unspecified),?,1.2µM*,1%,1.5µM*,?,0.58µM*
CC(=O)N/N=C\c1ccccc1OC/C=C/c1ccccc1,-8%,?,-17%,16µM*,4%,12%
Cc1nc(-c2ccc(C(=O)N3CCCC3)cc2)cs1,2%,-27%,-38%,-1%,-15%,-15%
COc1ccc(-n2c(C)c(C(C)=O)c3cc(OCC(N)=O)ccc32)cc1,-4%,?,-2%,?,-7%,-9%
CCOc1ccc(S(=O)(=O)NCc2ccc(F)cc2)c2cccnc12,2%,-28%,-12%,-23%,-1%,-2%
Cc1ccccc1NC(=O)COC(=O)c1ccccc1SCC(=O)N1CCCC1,17%,-20%,10%,-2%,5%,4%
Nc1nnc(SCC(=O)Nc2cccc(S(=O)(=O)N3CCOCC3)c2)s1,?,-6%,-20%,-8%,6%,7%
CCCCCN1CN(S(=O)(=O)c2cccs2)c2nc3ccccc3nc21,3%,-22%,35%,?,2%,-2%
COc1ccc(C2NC(=S)N3C(c4ccc(OC)c(OC)c4)NC(=S)N23)cc1OC (stereo unspecified),·,0.0094µM*,·,0.006µM*,·,·
COc1ccc(-c2nc3ccc(C)cn3c2CC2CCCCC2)cc1OC,?,18µM*,-52%,18µM*,?,?
COc1cc(OC)c2ccc(=O)oc2c1C(CCN1CCCC(C)C1)c1ccc(N(C)C)cc1 (stereo unspecified),4%,?,-21%,21µM*,-4%,-9%
COc1ccc(Cc2nc(-c3ccc(NC(=O)c4cccnc4)cc3)no2)cc1,2%,6.5µM*,-1%,5.8µM*,?,?
Oc1ccc(/C=N/Nc2ccc(Cl)nn2)c(O)c1O,?,21µM*,-10%,?,-13%,-19%
OC(CNC1CCCCC1)COCCOc1ccc(Br)cc1 (stereo unspecified),?,23µM*,-69%,13µM*,?,?
CCOC(=O)N1CCC(N2C(=O)c3ccccc3C2Nc2cc(C)cc(C)c2)CC1 (stereo unspecified),-7%,15µM*,-10%,?,-8%,-17%
